Data on 40 molecules can be found in PubChem BioAssay (EPA / NIEHS).

Records with an inconclusive call do not appear. Active and inactive are the calls of the source. How the source made its calls: active means hit-call score of the fitted dose curve at least 0.9, where 1 is the maximum; inconclusive means response in the unintended direction; inactive means score below 0.9.

Sequence of Oxysterols receptor LXR-alpha (Homo sapiens) (Q13133 whole entry, looked up): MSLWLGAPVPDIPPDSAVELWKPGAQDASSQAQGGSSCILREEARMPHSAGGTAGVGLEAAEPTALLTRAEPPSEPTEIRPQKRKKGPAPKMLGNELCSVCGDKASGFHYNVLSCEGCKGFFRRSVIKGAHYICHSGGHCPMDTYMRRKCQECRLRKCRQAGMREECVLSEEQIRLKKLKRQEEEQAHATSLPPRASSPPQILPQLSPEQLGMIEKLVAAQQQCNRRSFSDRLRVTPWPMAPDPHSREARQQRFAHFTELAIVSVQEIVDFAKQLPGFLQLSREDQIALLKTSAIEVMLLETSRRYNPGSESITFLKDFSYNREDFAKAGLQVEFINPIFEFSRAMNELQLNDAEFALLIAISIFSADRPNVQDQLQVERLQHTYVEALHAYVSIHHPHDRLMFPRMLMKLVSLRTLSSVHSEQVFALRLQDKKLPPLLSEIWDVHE

The target in the test is Oxysterols receptor LXR-alpha (Homo sapiens) (UniProt Q13133). The test is described as follows: ATG_LXRa_TRANS: Attagene TRANS-FACTORIAL HepG2 Assay for human Liver X Receptor alpha (LXRa) (AID 2282980). Particulars: HepG2 Attagene TRANS reporter, LXRa transactivation. As for the experimental part:
ATG_TRANS is a cell-based, multiplexed-readout assay that uses HepG2, a human liver cell line, with measurements taken at 24 hours after chemical dosing in a 24-well plate.ATG_LXRa_TRANS is one of 30 assay component(s) measured or calculated from the ATG_TRANS assay. It is designed to make measurements of mRNA induction, a form of inducible reporter, as detected with fluorescence intensity signals by Reverse transcription polymerase chain reaction (RT-PCR) and Capillary electrophoresis technology.Data from the assay component ATG_LXRa_TRANS was analyzed into 1 assay endpoint. This assay endpoint, ATG_LXRa_TRANS, was analyzed in the positive analysis fitting direction relative to DMSO as the negative control and baseline of activity. Using a type of inducible reporter, measures of mRNA for gain-of-signal activity can be used to understand the reporter gene at the transcription factor-level as they relate to the gene NR1H3. Furthermore, this assay endpoint can be referred to as a primary readout, because this assay has produced multiple assay endpoints where this one serves a reporter gene function. To generalize the intended target to other relatable targets, this assay endpoint is annotated to the nuclear receptor intended target family, where the subfamily is non-steroidal.
Human liver HepG2 cells are transiently transfected with multiple reporter transcription units (MRTUs) in 6-well plates using FuGene 6 reagent (Roche; 3 ml FuGene/1 mg DNA). The MRTU constructs are regulated by a cis-regulating element (promoter). […] A major difference between the CIS and TRANS system is that in CIS activities of endogenous TFs are measured, whereas the TRANS assay evaluates changes in activities of exogenous, chimeric NR-Gal4 proteins. […] At the end of 24 hour incubation, total RNA was isolated using TriZol reagent (Invitrogen). The isolated RNA is then reverse-transcribed using oligo(dT) primer and Mo-MLV reverse transcriptase (Invitrogen) with DNAse I (Ambion) treatment for 30 min. The one-tenth of the produced cDNA was amplified by PCR using Taq DNA polymerase (Invitrogen) and two reporter sequence-specific primers. The PCR products were fluorescently labeled by primer extension with 6-arboxyfluorescein (6-FAM) 5'-labeled reporter sequence-specific primer (2 min at 95 C, 20 s at 68 C and 10 min at 72 C) and these products were digested with 5U of HpaI (New England Biolabs) for 2h at 37 C. The fragments were purified using Qiaquick PCR columns (Qiagen), analyzed on an ABI 3130xL genetic analyzer (Applied Biosystems) with peak positions identified by using a set of X-rhodamine (ROX)-labeled MapMarker1000 molecular weight standards (BioVentures). The raw capillary electrophoresis data was processed using Attagraph software (Attagene).
`CC(CCO)CCc1ccccc1` (stereo not given): the result was inactive.
The same measure, in the same setting: the entry for `CC1=CC(=O)NS(=O)(=O)O1` is “inactive”; for `O=C(O)c1snc(Cl)c1Cl` it is “inactive”; for `CCn1c2ccccc2c2cc(N)ccc21` it is “inactive”.
For the molecule `C/C=C(\C)C(=O)OCc1ccccc1`, the call was inactive.
With `Cc1ccc(C=O)s1`, the result was inactive.
For `CC1CCC(C(C)(C)O)CC1` (stereo not given), the result was inactive.
Take `COc1cc(C=O)ccc1OC(=O)C(C)C`: the molecule was classed as inactive.
Same read-out and setting: the entry for `CC(C)=CCO` is “inactive”.
Still for that read-out and setting: the entry for `CCCC[n+]1ccccc1` is “inactive”; for `CC(C)=CCC[C@H](C)CC=O` it is “inactive”.
In the case of `O=C1OC2(c3cc(Br)c(O)c(Br)c3Oc3c2cc(Br)c(O)c3Br)c2c(Cl)c(Cl)c(Cl)c(Cl)c21`, the result was inactive.
As for `NCCOCCO`, the call was inactive.
Consider `CCC(C)CCCC(C)(C)O` (stereo not given), for which the outcome was inactive.
On the same count and under the same terms, the result for `C=CC(=O)OCCOCCOCC` reads “inactive”.
Still for that read-out and setting: the entry for `CCCCCCCCCCCCSC` is “inactive”; for `O=C1c2ccccc2C(=O)N1SC1CCCCC1` it is “inactive”; for `CCCCCCCCCCCCN` it is “inactive”.
Regarding `NC(=O)c1ccccc1Cl`, the molecule was classed as inactive.
The same measure, in the same setting: the result for `CC1COc2ccccc2N1C(=O)C(Cl)Cl` (stereo not given) reads “inactive”; that for `CN(CCOc1ccc(CC2SC(=O)NC2=O)cc1)c1ccccn1` (stereo not given), “inactive”.
The same measure, in the same setting: the result for `CCCCCCCCCCCCCCCCCC(=O)OCC(CC)CCCC` (stereo not given) reads “inactive”; that for `CCCCCCCCCCCCOCCO`, “inactive”; that for `O=Cc1ccc(Cl)c([N+](=O)[O-])c1`, “inactive”.
On the same count and under the same terms, the result for `CCCCCCCCCCCCN(CCCCCCCCCCCC)CCCCCCCCCCCC` reads “inactive”.
The AC50 is the concentration at which the activity in the assay is half-maximal. As to `Cc1c(Cl)c(=O)oc2cc(O)ccc12`, the AC50 was 20.9 µM (active).
In the case of `Cc1c(N(C)C)c(=O)n(-c2ccccc2)n1C`, the molecule was called inactive.
Take `CC(=O)C=CC1=C(C)CCCC1(C)C`: the call was inactive.
On the same count and under the same terms, the result for `COc1ccc(O)cc1` reads “inactive”; that for `C=C[C@@H](C)CCC=C(C)C`, “inactive”.
Same read-out and setting: the entry for `CC[Si](OC(C)=O)(OC(C)=O)OC(C)=O` is “inactive”; for `Cc1ccc(C(=O)c2cc(O)c(O)c([N+](=O)[O-])c2)cc1` it is “inactive”.
With `CC1CC(OC(=O)c2ccccc2O)CC(C)(C)C1` (stereo not given), the AC50 was 31.1 µM (active).
For the molecule `O=C(O)c1cccc([N+](=O)[O-])c1`, the call was inactive.
On to `CC(C)(C)c1n[nH]c(=S)n(N)c1=O`, for which the molecule was classed as inactive.
Take `O=C(O)CCCCCCCCCCC(=O)O`: the call was inactive.
Same read-out and setting: the result for `O=Nc1ccc(Nc2ccccc2)cc1` reads “inactive”; that for `CCCc1c(OCCCOc2ccc(OCC(=O)O)cc2)ccc(C(C)=O)c1O`, “inactive”.
Still for that read-out and setting: the entry for `O=C(O)c1ccc(C(=O)O)cc1` is “inactive”; for `c1ccc2sc(SN(C3CCCCC3)C3CCCCC3)nc2c1` it is “inactive”.
